# Reference: article PMC7862700, “An all-to-all approach to the identification of sequence-specific readers for epigenetic DNA modifications on cytosine”
# Legend:
# Assay in all cases: DAPPL (digital affinity profiling via proximity ligation, sequencing); 10 mM Tris-HCl pH 7.5, 50 mM NaCl, 1 mM DTT, 4% glycerol, room temperature, 30 min; GST-TFs on glutathione beads, 16-mer random dsDNA library, 0.1% formaldehyde crosslink after washing; high values mean tight binding
# FEV = molecular target: T1, FEV (Homo sapiens, UniProt Q99581 1-238); settings: protein: recombinant; tags: N-terminal GST; dsDNA, one strand shown
# T1 sequence: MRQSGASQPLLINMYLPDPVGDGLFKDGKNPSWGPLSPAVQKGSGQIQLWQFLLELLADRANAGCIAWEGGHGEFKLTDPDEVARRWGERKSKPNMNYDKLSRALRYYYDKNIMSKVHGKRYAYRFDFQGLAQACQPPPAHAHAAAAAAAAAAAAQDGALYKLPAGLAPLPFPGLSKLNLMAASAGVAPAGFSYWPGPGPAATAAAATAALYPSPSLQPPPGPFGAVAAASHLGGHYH
# In short: (§1)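 Each value of binding signal is a hexamer's read frequency for a factor divided by the same hexamer's frequency in the tag-only sample. Barcoded, bead-captured GST fusions of human transcription factors made in yeast were pooled with that sample and incubated with 200 nmole of a random double-stranded 16-mer DNA library in Tris/NaCl/DTT/glycerol buffer at room temperature for 30 min. Washing, 0.1% formaldehyde crosslinking, proximity ligation, PCR and Illumina NextSeq500 sequencing followed.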
# ETV5 = ETV5 (Homo sapiens, UniProt P41161 1-510); settings: protein: recombinant; tags: N-terminal GST; dsDNA, one strand shown
# ETV5, sequence (P41161 whole entry): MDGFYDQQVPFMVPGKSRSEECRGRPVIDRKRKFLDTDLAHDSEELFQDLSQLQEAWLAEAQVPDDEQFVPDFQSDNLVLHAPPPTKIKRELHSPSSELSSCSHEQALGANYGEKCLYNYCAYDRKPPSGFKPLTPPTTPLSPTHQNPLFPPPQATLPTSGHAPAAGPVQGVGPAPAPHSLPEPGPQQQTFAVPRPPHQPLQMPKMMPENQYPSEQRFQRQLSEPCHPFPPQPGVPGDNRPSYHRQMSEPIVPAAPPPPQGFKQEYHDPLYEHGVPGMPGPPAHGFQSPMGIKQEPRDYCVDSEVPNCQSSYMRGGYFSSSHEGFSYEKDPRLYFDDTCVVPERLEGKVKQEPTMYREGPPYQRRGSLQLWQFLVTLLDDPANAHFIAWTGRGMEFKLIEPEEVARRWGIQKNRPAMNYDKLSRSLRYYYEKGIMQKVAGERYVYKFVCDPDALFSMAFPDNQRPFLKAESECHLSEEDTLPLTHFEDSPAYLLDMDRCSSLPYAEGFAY
# In short: as §1
# HSF1 = HSF1 (Homo sapiens, UniProt Q00613 1-529); settings: protein: recombinant; tags: N-terminal GST; chain copies: 3; dsDNA, one strand shown
# HSF1, sequence (Q00613 whole entry): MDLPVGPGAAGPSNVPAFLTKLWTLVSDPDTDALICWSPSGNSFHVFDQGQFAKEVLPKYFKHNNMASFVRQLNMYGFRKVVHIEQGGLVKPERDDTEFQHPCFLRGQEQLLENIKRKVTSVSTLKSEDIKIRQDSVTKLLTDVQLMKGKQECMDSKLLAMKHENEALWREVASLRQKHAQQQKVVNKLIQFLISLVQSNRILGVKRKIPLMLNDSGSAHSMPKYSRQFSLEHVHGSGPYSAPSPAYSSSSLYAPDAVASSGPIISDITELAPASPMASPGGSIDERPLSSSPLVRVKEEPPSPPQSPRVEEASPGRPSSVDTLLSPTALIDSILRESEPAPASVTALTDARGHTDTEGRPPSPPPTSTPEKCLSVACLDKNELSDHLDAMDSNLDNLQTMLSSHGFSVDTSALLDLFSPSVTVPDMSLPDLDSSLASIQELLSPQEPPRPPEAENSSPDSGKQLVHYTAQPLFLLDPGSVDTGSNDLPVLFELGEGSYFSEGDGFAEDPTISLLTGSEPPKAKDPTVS
# In short: as §1
# SPIC = molecular target: T2, SPIC (Homo sapiens, UniProt Q8N5J4 1-248); settings: protein: recombinant; tags: N-terminal GST; dsDNA, one strand shown
# T2 sequence: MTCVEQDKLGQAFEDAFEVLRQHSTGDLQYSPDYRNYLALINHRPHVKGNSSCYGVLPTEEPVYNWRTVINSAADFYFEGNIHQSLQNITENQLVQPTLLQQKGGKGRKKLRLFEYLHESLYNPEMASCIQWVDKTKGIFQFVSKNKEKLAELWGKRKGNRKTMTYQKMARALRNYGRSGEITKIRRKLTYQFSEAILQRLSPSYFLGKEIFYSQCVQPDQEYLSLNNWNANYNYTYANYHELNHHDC
# In short: as §1
# ELF4 = ELF4 (Homo sapiens, UniProt Q99607 1-663); settings: protein: recombinant; tags: N-terminal GST; dsDNA, one strand shown
# ELF4, sequence (Q99607 whole entry): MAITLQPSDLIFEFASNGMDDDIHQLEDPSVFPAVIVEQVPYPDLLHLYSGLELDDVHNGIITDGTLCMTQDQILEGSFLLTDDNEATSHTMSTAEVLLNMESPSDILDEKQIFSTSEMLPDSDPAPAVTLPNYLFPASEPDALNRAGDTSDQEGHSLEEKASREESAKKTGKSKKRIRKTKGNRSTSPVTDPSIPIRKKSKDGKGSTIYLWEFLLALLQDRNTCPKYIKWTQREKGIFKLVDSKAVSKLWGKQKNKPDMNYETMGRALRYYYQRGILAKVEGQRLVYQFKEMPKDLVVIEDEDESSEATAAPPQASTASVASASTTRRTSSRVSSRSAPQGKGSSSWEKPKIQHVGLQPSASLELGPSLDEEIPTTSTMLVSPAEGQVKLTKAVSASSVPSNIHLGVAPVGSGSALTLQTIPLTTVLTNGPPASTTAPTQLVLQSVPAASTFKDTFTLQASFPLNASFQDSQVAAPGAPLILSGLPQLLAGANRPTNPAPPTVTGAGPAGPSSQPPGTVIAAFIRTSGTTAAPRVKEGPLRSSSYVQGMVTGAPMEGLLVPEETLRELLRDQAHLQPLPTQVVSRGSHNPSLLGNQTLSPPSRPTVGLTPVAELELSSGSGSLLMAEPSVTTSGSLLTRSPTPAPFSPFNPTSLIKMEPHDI
# In short: as §1
# ELK4 = molecular target: T3, ELK4 (Homo sapiens, UniProt P28324-2 1-405); settings: protein: recombinant; tags: N-terminal GST; dsDNA, one strand shown
# T3 sequence: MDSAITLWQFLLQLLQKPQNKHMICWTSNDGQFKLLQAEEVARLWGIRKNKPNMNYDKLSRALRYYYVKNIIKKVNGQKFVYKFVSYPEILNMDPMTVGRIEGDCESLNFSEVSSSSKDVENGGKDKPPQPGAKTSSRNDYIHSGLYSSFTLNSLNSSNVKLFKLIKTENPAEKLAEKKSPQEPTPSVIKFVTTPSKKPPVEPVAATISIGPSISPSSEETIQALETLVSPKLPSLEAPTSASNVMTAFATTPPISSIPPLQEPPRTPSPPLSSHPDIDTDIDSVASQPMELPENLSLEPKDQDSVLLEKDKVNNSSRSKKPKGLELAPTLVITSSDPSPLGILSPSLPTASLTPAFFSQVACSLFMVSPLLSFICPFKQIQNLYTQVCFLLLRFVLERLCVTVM
# In short: as §1
# ETV2 = molecular target: T4, ETV2 (Homo sapiens, UniProt O00321 1-342); settings: protein: recombinant; tags: N-terminal GST; dsDNA, one strand shown
# T4 sequence: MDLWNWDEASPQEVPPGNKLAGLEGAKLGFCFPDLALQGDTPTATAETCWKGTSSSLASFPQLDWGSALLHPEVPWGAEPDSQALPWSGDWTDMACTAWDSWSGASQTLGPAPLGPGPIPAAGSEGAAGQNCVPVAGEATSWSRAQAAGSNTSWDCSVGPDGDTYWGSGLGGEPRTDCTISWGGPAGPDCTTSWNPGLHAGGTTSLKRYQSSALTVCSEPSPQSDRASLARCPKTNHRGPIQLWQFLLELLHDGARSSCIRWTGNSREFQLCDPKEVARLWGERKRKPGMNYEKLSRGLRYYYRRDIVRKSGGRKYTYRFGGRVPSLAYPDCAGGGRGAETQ
# In short: as §1
# ELF3 = molecular target: T5, ELF3 (Homo sapiens, UniProt P78545 1-371); settings: protein: recombinant; tags: N-terminal GST; dsDNA, one strand shown
# T5 sequence: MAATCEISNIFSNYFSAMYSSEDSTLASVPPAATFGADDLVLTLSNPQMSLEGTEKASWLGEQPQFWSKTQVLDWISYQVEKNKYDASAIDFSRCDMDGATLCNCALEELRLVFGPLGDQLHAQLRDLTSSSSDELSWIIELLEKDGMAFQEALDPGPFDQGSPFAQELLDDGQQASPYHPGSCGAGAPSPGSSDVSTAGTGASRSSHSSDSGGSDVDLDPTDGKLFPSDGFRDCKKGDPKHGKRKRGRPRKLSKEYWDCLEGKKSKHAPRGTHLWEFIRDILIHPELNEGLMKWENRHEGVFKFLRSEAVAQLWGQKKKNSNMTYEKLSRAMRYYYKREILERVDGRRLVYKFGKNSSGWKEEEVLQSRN
# In short: as §1
# CRX = CRX (Homo sapiens, UniProt O43186 1-299); settings: protein: recombinant; tags: N-terminal GST; dsDNA, one strand shown
# CRX, sequence (O43186 whole entry): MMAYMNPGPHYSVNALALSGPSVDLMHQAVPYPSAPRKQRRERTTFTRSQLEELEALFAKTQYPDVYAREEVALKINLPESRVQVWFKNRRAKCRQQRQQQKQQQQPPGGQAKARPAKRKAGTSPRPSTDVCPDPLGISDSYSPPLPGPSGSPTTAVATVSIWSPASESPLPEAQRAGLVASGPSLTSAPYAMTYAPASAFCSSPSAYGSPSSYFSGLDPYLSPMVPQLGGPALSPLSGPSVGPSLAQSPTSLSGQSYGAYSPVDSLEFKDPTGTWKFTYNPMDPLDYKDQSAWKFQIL
# In short: as §1
# ETV1 = ETV1 (Homo sapiens, UniProt P50549 1-477); settings: protein: recombinant; tags: N-terminal GST; dsDNA, one strand shown
# ETV1, sequence (P50549 whole entry): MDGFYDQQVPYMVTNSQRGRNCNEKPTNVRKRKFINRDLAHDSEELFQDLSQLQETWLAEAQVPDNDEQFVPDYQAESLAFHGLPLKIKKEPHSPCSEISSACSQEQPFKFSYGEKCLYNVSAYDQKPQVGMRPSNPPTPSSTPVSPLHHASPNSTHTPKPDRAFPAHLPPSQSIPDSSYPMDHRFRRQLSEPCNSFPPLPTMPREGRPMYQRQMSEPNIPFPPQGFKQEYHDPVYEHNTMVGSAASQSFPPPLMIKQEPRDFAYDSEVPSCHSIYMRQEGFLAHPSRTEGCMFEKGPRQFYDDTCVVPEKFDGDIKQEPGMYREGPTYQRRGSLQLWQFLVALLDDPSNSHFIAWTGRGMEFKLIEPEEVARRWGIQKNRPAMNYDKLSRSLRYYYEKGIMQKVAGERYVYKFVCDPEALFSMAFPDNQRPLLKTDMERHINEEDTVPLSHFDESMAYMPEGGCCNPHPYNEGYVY
# In short: as §1
# ERF = molecular target: T6, ERF (Homo sapiens, UniProt P50548 1-548); settings: protein: recombinant; tags: N-terminal GST; dsDNA, one strand shown
# T6 sequence: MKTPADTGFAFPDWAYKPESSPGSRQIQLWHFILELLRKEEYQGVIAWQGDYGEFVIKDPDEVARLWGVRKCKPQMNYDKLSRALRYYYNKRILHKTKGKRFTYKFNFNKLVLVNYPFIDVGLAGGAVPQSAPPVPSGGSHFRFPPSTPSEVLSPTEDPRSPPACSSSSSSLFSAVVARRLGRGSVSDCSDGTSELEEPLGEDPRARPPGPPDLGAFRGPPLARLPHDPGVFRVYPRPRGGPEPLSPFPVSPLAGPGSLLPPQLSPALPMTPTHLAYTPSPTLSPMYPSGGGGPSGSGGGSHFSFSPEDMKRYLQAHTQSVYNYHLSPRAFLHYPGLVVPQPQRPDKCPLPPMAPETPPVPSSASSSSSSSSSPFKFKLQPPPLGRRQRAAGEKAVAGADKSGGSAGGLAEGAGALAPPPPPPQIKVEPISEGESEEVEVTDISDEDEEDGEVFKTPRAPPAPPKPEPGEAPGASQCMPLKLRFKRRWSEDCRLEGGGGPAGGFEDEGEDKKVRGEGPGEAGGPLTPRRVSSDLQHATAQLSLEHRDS
# In short: as §1
# ETV3L = molecular target: T7, ETV3L (Homo sapiens, UniProt Q6ZN32 1-361); settings: protein: recombinant; tags: N-terminal GST; dsDNA, one strand shown
# T7 sequence: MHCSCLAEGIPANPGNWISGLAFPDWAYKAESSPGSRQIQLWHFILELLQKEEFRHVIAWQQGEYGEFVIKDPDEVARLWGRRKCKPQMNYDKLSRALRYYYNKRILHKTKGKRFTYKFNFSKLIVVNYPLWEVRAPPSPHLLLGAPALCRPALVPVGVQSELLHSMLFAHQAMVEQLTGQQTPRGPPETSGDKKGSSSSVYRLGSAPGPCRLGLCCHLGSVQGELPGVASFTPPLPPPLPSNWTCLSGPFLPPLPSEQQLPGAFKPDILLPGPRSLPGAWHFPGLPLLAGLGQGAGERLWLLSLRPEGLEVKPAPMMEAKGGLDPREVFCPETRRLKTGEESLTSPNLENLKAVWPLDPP
# In short: as §1
# ETS2 = molecular target: T8, ETS2 (Homo sapiens, UniProt P15036 1-469); settings: protein: recombinant; tags: N-terminal GST; dsDNA, one strand shown
# T8 sequence: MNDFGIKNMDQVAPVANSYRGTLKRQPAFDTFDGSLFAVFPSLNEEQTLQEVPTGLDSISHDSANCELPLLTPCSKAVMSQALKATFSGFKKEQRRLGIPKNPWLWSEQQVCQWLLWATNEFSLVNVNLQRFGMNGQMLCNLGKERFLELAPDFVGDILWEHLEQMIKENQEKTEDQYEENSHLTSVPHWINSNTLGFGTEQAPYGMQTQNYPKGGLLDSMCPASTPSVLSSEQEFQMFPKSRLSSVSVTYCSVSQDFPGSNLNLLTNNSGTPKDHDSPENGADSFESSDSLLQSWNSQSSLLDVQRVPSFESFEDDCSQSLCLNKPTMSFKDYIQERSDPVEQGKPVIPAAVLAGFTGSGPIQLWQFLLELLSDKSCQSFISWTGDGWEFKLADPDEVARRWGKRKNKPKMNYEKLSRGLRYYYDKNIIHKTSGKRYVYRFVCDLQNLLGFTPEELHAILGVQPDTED
# In short: as §1
# SPDEF = molecular target: T9, SPDEF (Homo sapiens, UniProt O95238 1-335); settings: protein: recombinant; tags: N-terminal GST; dsDNA, one strand shown
# T9 sequence: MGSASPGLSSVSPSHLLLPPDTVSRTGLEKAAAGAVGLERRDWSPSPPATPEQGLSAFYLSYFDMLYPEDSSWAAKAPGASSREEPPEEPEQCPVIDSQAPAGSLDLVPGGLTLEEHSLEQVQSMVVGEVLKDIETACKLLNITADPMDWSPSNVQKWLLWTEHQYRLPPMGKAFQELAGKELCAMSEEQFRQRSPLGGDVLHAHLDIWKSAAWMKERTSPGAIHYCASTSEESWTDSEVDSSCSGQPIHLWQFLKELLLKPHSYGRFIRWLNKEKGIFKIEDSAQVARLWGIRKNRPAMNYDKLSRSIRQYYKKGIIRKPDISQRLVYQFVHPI
# In short: as §1
# ETV7 = molecular target: T10, ETV7 (Homo sapiens, UniProt Q9Y603 1-341); settings: protein: recombinant; tags: N-terminal GST; dsDNA, one strand shown
# T10 sequence: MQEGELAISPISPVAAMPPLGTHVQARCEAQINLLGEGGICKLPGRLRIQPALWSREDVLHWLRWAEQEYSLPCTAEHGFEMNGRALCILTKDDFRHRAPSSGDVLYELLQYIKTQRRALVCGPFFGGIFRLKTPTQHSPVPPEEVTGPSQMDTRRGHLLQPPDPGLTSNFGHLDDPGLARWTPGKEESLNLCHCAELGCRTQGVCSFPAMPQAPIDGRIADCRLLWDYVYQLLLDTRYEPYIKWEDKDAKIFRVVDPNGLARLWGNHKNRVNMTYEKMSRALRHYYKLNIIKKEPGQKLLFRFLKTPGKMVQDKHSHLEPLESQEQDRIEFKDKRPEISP
# In short: as §1
# ELF5 = molecular target: T11, ELF5 (Homo sapiens, UniProt Q9UKW6-2 1-255); settings: protein: recombinant; tags: N-terminal GST; dsDNA, one strand shown
# T11 sequence: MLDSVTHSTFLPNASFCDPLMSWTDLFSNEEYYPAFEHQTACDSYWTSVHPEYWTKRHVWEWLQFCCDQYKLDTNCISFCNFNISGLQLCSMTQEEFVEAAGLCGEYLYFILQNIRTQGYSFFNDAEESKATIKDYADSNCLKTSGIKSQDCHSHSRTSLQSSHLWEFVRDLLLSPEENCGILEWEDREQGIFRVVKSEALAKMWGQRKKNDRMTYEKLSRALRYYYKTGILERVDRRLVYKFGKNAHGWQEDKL
# In short: as §1
# ETV3 = molecular target: T12, ETV3 (Homo sapiens, UniProt P41162-2 1-143); settings: protein: recombinant; tags: N-terminal GST; dsDNA, one strand shown
# T12 sequence: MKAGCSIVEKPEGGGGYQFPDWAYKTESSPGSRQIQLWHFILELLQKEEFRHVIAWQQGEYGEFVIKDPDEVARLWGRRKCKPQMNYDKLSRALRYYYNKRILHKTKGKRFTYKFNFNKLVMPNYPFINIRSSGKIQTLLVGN
# In short: as §1
# ETV6 = ETV6 (Homo sapiens, UniProt P41212 1-452); settings: protein: recombinant; tags: N-terminal GST; dsDNA, one strand shown
# ETV6, sequence (P41212 whole entry): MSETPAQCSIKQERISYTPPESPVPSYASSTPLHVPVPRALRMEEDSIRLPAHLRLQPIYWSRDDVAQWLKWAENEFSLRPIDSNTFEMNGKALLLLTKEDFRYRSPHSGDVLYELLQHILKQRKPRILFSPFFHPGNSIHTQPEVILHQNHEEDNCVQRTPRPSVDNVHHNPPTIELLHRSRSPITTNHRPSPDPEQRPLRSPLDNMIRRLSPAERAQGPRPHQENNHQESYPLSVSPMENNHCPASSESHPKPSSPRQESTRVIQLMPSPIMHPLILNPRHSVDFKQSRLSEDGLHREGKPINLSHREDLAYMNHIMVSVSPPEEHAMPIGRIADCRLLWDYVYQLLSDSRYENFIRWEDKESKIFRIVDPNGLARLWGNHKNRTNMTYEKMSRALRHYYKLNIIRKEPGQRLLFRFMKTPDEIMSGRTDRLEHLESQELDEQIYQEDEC
# In short: as §1
sequence,measurement,setting,value
CCTAGC,binding signal,FEV,"1.18 fold enrichment (6-mer frequency, TF over GST control)"
same,binding signal,ETV5,"1.15 fold enrichment (6-mer frequency, TF over GST control)"
same,binding signal,HSF1,"1.17 fold enrichment (6-mer frequency, TF over GST control)"
same,binding signal,SPIC,"1.17 fold enrichment (6-mer frequency, TF over GST control)"
same,binding signal,ELF4,"1.16 fold enrichment (6-mer frequency, TF over GST control)"
same,binding signal,ELK4,"1.13 fold enrichment (6-mer frequency, TF over GST control)"
same,binding signal,ETV2,"1.13 fold enrichment (6-mer frequency, TF over GST control)"
same,binding signal,ELF3,"1.12 fold enrichment (6-mer frequency, TF over GST control)"
same,binding signal,CRX,"1.02 fold enrichment (6-mer frequency, TF over GST control)"
same,binding signal,ETV1,"1.13 fold enrichment (6-mer frequency, TF over GST control)"
same,binding signal,ERF,"1.26 fold enrichment (6-mer frequency, TF over GST control)"
same,binding signal,ETV3L,"1.09 fold enrichment (6-mer frequency, TF over GST control)"
same,binding signal,ETS2,"1.11 fold enrichment (6-mer frequency, TF over GST control)"
same,binding signal,SPDEF,"1.21 fold enrichment (6-mer frequency, TF over GST control)"
same,binding signal,ETV7,"1.18 fold enrichment (6-mer frequency, TF over GST control)"
same,binding signal,ELF5,"1.06 fold enrichment (6-mer frequency, TF over GST control)"
same,binding signal,ETV3,"1.16 fold enrichment (6-mer frequency, TF over GST control)"
same,binding signal,ETV6,"1.15 fold enrichment (6-mer frequency, TF over GST control)"
